Experimental findings from PubChem BioAssay (EPA / NIEHS) are described below.

SMILES strings stand for the structures. Activity calls are given as the source filed them. Rule for the calls: active = hit-call score of the fitted dose curve at least 0.9, where 1 is the maximum; inactive = score below 0.9.

Assay [1] concerns the target CCAAT/enhancer-binding protein beta (Homo sapiens) (UniProt P17676). Description: ATG_C_EBP_CIS: Attagene CIS-FACTORIAL HepG2 Assay for human CCAAT/Enhancer Binding Protein (C/EBP) beta (AID 2282927). As to conditions: HepG2 Attagene cis-factorial transcription factor reporter; actives raise or lower the signal. In outline: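 Following a 24 h incubation with test chemical, transfected HepG2 cells yielded RNA whose reporter transcripts were quantified by RT-PCR and fluorescent capillary electrophoresis, with DMSO serving as baseline for bidirectional fitting.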

A short description of assay [2]: ATG_DR4_LXR_CIS: Attagene CIS-FACTORIAL HepG2 Assay for human Liver X Receptor (LXR), DR4 submotif (AID 2282929). As to conditions: HepG2 Attagene DR4 cis-reporter, mRNA transcription; actives raise or lower the signal. In outline:
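After transient transfection with multiplexed cis-promoter reporter units, HepG2 cells received test chemicals for 24 h. Reporter mRNA induction, detected by fluorescence after RT-PCR and capillary electrophoresis, was scored relative to DMSO.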

Assay [3] in a line: ATG_AP_2_CIS: Attagene CIS-FACTORIAL HepG2 Assay for human Activator Protein 2 (AP-2) (AID 2282932). As to conditions: HepG2 AP-2 cis-reporter, Attagene transcription factor profiling; actives raise or lower the signal. In outline: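 Bidirectional curve fitting against DMSO was applied to reporter mRNA signals from HepG2 cells 24 h after dosing. Cis-promoter reporter units, transiently transfected, were read by RT-PCR plus capillary electrophoresis.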

The target of assay [4] is Transcription factor E2F1 (Homo sapiens) (UniProt Q01094). Briefly: ATG_E2F_CIS: Attagene CIS-FACTORIAL HepG2 Assay for human E2F Transcription Factor 1 (AID 2282935). As to conditions: HepG2 Attagene cis-reporter, E2F reporter RNA transcripts; actives raise or lower the signal. In outline:
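Multiplexed cis-reporter assay: HepG2, transient transfection, 24 h dosing, mRNA quantitation by labeled RT-PCR and CE.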

Assay [5] can be described thus: ATG_E_Box_CIS: Attagene CIS-FACTORIAL HepG2 Assay for human Enhancer Box (E-box) (AID 2282936). As to conditions: HepG2 E-box cis-reporter transcription, actives raise or lower the signal. In outline: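 Multiplexed CIS reporter system in transiently transfected HepG2 cells measures native transcription factor activity. Reporter RNA after 24 h exposure is profiled by RT-PCR-capillary electrophoresis.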

Assay [6] can be described thus: ATG_M_19_CIS: Attagene CIS-FACTORIAL HepG2 Assay for M19 Transcription Factor (Internal Marker) (AID 2282939). As to conditions: HepG2 Attagene CIS-FACTORIAL M19 internal marker reporter; actives raise or lower the signal. In outline:
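Signals come from fluorescence of labelled reporter-specific PCR fragments resolved by capillary electrophoresis, following 24 h treatment of HepG2 cells transfected with cis-promoter reporter units; activity was fitted in both directions relative to DMSO.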

The nature of assay [7]: ATG_GLI_CIS: Attagene CIS-FACTORIAL HepG2 Assay for human Zinc Finger Protein GLI1 (AID 2282945). As to conditions: HepG2, Attagene cis-factorial reporter mRNA, GLI element; actives raise or lower the signal. In outline:
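HepG2 cells transiently transfected with cis-promoter multiplexed reporter units report endogenous transcription factor activity. After 24 h chemical exposure, reporter mRNA was quantified by RT-PCR, 6-FAM labelling, HpaI digestion and capillary electrophoresis, with bidirectional fitting against DMSO.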

Assay [8] in a line: ATG_ISRE_CIS: Attagene CIS-FACTORIAL HepG2 Assay for human Interferon Regulatory Factor 1 (IRF1) binding to an Interferon-Stimulated Response Element (ISRE) (AID 2282948). As to conditions: HepG2 ISRE cis-reporter (Attagene), mRNA transcription readout; actives raise or lower the signal. In outline: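 Transfected HepG2 (multiple reporter transcription units, cis elements) dosed 24 h. RNA → oligo(dT) RT → PCR → 6-FAM primer extension → HpaI → CE. DMSO = negative control/baseline.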

Assay [9] is described as follows: ATG_M_32_CIS: Attagene CIS-FACTORIAL HepG2 Assay for M32 Transcription Factor (Internal Marker) (AID 2282949).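 Note: background control marker of the multiplexed CIS panel rather than a real target.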 As to conditions: HepG2 Attagene cis-factorial M32 reporter, mRNA; actives raise or lower the signal. In outline: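 Fluorescent capillary electrophoresis peaks of HpaI-digested, FAM-labelled RT-PCR reporter products give the signal. Source: transiently transfected human liver HepG2 cells, 24 h after chemical dosing; bidirectional fitting against DMSO.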

Assay [10] can be described thus: ATG_PXRE_CIS: Attagene CIS-FACTORIAL HepG2 Assay for human Pregnane X Receptor Element (PXRE) (AID 2282957). As to conditions: HepG2 Attagene CIS-FACTORIAL PXRE reporter, mRNA; actives raise or lower the signal. In outline: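 Cis-element reporter mRNA in human hepatoma HepG2 cells is measured 24 h post-dosing by RT-PCR, primer-extension labeling and capillary electrophoresis; gain or loss of signal is fitted relative to DMSO.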

The nature of assay [11]: ATG_Sox_CIS: Attagene CIS-FACTORIAL HepG2 Assay for human SRY-box transcription factor (SOX) (AID 2282960). As to conditions: HepG2 Attagene cis-factorial SOX reporter, mRNA; actives raise or lower the signal. In outline:
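Using transiently transfected HepG2 cells, reporter transcription driven by cis elements was assessed 24 h after dosing. Signal was fluorescence of capillary-separated RT-PCR products, with DMSO defining baseline activity.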

Assay [12] addresses Transcription factor Sp1 (Homo sapiens) (UniProt P08047). Briefly: ATG_Sp1_CIS: Attagene CIS-FACTORIAL HepG2 Assay for human Specificity Protein 1 (Sp1) (AID 2282961). As to conditions: HepG2 Sp1 cis-reporter transcription, actives raise or lower the signal. In outline: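 After transient transfection of HepG2 cells with cis-promoter reporter units and 24 h chemical treatment, reporter transcripts were quantified by RT-PCR and capillary electrophoresis fluorescence. Gain- and loss-of-signal fitted against DMSO.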

In assay [13] the target is Signal transducer and activator of transcription 3 (Homo sapiens) (UniProt P40763). Briefly: ATG_STAT3_CIS: Attagene CIS-FACTORIAL HepG2 Assay for human Signal Transducer and Activator of Transcription 3 (STAT3) (AID 2282963). As to conditions: HepG2, Attagene cis-factorial STAT3 reporter transcription; actives raise or lower the signal. In outline:
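Transcript-level reporter assay. HepG2 transient MRTU transfection, 24 h exposure, fluorescence detection after RT-PCR and CE; DMSO baseline.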

The nature of assay [14]: ATG_TA_CIS: Attagene CIS-FACTORIAL HepG2 Assay for human TA Basal Promoter (AID 2282964). As to conditions: HepG2 Attagene CIS-factorial TA basal promoter reporter; actives raise or lower the signal. In outline:
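Fluorescence from labelled RT-PCR reporter fragments, separated by capillary electrophoresis, gives the signal. Cells: HepG2 transiently carrying multiple reporter units, 24 h chemical dosing. Gain or loss relative to DMSO.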

Assay [15] can be described thus: ATG_TCF_b_cat_CIS: Attagene CIS-FACTORIAL HepG2 Assay for human T-Cell-Factor with beta-catenin (TCF/b-cat) (AID 2282965). As to conditions: HepG2 TCF/beta-catenin cis-reporter transcription, actives raise or lower the signal. In outline:
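Using capillary electrophoresis as the read-out, labelled reporter cDNA fragments from transiently transfected HepG2 were sized and quantified. Exposure lasted 24 hours; activity in either direction was referenced to DMSO.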

Assay [16] can be described thus: ATG_TAL_CIS: Attagene CIS-FACTORIAL HepG2 Assay for human TAL Basal Promoter (AID 2282966).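 Note: background control endpoint measuring basal TAL promoter reporter mRNA not a specific factor.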 As to conditions: HepG2 Attagene cis-factorial TAL promoter reporter; actives raise or lower the signal. In outline: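 In this cell-based multiplex, HepG2 liver cells bearing cis-promoter reporter constructs are dosed for 24 hours. Total RNA is reverse-transcribed and amplified, labelled fragments are sized by capillary electrophoresis, and signal changes are fitted bidirectionally versus DMSO.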

Assay [17] has as its target X-box-binding protein 1 (Homo sapiens) (UniProt P17861). Description: ATG_Xbp1_CIS: Attagene CIS-FACTORIAL HepG2 Assay for human X-box Binding Protein 1 (XBP1) (AID 2282972). As to conditions: HepG2 XBP1 cis-element reporter, Attagene multiplex; actives raise or lower the signal. In outline: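 HepG2, transient MRTU transfection (cis-promoter driven), 24 h compound exposure. Total RNA → oligo(dT) RT → PCR → 6-FAM labeling → HpaI cut → CE. Bidirectional fit vs DMSO.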

In assay [18] the target is Transcriptional activator Myb (Homo sapiens) (UniProt P10242). Description: ATG_Myb_CIS: Attagene CIS-FACTORIAL HepG2 Assay for human Myeloblastosis (Myb) Proto-Oncogene Transcription Factor (AID 2282986). As to conditions: HepG2 Attagene CIS-FACTORIAL Myb reporter transcription; actives raise or lower the signal. In outline: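 Multiplexed cis-reporter system in HepG2: transient transfection, 24 h treatment, mRNA readout by RT-PCR and capillary electrophoresis. Both increases and decreases are scored versus DMSO negative control.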

Assay [19] addresses Myc proto-oncogene protein (Homo sapiens) (UniProt P01106). Briefly: ATG_Myc_CIS: Attagene CIS-FACTORIAL HepG2 Assay for human Myelocytomatosis (Myc) Proto-Oncogene Transcription Factor (AID 2282990). As to conditions: HepG2, Attagene cis-reporter transcription factor activity; actives raise or lower the signal. In outline: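 Multiplexed cis-reporter transcription in HepG2 cells after 24 h chemical treatment. Reporter mRNA measured by RT-PCR and capillary electrophoresis fluorescence; activity fitted bidirectionally against DMSO control.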

A short description of assay [20]: ATG_Oct_MLP_CIS: Attagene CIS-FACTORIAL HepG2 Assay for human Octamer-Binding Transcription Factor (Oct) (AID 2282993). As to conditions: HepG2 Attagene cis-factorial Oct reporter, mRNA; actives raise or lower the signal. In outline:
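HepG2, transient MRTU transfection, cis promoter elements; 24 h dosing; RT-PCR/CE fluorescence read-out of reporter mRNA; fit both directions vs DMSO.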

Sequence of CCAAT/enhancer-binding protein beta (Homo sapiens) (P17676 whole entry, looked up): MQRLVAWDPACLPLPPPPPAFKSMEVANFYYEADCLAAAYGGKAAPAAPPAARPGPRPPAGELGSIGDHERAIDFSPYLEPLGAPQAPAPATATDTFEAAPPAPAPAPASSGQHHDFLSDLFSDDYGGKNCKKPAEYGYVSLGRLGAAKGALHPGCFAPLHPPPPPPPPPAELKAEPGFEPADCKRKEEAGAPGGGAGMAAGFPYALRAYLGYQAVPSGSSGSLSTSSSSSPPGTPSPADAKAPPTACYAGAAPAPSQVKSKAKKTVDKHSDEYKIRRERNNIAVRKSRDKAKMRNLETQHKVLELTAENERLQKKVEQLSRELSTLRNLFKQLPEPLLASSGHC
Sequence of Transcription factor Sp1 (Homo sapiens) (P08047 whole entry, looked up): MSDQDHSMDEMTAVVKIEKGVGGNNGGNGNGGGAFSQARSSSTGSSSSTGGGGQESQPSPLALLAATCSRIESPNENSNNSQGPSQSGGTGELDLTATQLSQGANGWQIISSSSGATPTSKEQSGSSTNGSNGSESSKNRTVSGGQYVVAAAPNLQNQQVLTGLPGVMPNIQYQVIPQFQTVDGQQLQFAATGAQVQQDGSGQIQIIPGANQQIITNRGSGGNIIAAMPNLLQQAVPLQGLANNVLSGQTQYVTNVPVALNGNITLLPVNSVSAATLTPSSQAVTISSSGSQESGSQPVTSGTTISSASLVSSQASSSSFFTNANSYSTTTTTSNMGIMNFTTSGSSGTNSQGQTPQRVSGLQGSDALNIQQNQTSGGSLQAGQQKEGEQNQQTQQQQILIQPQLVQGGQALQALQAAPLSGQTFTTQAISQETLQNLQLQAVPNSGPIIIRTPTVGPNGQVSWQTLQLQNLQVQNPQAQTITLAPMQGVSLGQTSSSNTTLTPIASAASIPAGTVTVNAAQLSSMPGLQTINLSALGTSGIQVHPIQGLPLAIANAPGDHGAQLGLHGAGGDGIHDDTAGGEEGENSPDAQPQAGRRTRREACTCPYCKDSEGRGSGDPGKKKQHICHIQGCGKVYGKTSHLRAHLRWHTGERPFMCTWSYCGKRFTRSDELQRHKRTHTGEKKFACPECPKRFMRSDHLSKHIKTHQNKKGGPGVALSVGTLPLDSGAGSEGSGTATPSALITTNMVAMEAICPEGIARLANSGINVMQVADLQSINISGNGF
Sequence of X-box-binding protein 1 (Homo sapiens) (P17861 whole entry, looked up): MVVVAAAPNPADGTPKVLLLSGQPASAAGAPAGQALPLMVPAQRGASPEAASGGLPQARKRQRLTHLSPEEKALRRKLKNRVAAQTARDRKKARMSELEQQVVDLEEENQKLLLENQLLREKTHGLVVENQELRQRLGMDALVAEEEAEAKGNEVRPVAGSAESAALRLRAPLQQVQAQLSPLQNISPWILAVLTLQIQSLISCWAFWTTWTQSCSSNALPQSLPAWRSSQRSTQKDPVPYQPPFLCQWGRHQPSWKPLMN
Sequence of Transcription factor E2F1 (Homo sapiens) (Q01094 whole entry, looked up): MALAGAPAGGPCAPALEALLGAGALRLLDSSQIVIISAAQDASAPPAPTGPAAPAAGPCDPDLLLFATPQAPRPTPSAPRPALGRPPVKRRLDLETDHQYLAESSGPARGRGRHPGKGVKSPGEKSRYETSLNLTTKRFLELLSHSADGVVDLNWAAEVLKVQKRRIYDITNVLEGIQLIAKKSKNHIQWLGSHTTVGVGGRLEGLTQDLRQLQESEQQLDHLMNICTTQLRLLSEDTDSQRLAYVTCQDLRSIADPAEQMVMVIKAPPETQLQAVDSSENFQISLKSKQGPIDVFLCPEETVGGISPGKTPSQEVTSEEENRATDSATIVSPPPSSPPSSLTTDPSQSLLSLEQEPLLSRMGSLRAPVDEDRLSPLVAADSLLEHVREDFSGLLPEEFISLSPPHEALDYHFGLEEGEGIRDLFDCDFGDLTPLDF
Sequence of Myc proto-oncogene protein (Homo sapiens) (P01106 whole entry, looked up): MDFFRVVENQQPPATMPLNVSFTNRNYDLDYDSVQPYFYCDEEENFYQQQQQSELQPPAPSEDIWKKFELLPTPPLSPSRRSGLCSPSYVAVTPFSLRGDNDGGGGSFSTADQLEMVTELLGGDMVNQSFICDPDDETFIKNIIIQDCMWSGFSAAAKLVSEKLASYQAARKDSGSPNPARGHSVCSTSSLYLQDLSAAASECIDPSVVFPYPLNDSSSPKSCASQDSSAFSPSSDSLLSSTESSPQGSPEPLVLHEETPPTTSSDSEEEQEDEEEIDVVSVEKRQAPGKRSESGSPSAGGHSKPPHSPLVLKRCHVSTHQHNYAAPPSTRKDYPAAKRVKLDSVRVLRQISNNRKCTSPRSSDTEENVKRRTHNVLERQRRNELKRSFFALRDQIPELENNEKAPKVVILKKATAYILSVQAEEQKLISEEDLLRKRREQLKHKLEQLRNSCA
Sequence of Signal transducer and activator of transcription 3 (Homo sapiens) (P40763 whole entry, looked up): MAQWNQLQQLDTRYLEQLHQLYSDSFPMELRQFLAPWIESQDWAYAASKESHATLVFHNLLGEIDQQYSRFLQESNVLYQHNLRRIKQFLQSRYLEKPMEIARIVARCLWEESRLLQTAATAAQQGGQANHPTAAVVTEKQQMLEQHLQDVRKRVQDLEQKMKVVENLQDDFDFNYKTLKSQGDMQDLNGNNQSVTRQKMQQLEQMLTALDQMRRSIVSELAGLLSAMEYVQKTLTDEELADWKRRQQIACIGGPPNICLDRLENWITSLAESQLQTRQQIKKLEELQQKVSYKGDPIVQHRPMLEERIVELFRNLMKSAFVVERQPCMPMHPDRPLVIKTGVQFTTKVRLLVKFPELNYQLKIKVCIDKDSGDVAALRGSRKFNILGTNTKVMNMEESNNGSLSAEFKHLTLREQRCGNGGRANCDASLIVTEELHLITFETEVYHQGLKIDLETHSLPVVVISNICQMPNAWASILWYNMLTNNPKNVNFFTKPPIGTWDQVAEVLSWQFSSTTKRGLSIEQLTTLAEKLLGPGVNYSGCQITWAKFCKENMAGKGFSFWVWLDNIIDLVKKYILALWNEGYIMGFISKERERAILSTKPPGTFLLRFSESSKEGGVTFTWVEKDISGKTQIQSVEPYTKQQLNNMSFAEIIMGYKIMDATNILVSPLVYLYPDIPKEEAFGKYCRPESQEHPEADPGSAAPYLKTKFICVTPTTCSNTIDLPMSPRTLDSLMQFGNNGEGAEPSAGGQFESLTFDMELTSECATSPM
Sequence of Transcriptional activator Myb (Homo sapiens) (P10242 whole entry, looked up): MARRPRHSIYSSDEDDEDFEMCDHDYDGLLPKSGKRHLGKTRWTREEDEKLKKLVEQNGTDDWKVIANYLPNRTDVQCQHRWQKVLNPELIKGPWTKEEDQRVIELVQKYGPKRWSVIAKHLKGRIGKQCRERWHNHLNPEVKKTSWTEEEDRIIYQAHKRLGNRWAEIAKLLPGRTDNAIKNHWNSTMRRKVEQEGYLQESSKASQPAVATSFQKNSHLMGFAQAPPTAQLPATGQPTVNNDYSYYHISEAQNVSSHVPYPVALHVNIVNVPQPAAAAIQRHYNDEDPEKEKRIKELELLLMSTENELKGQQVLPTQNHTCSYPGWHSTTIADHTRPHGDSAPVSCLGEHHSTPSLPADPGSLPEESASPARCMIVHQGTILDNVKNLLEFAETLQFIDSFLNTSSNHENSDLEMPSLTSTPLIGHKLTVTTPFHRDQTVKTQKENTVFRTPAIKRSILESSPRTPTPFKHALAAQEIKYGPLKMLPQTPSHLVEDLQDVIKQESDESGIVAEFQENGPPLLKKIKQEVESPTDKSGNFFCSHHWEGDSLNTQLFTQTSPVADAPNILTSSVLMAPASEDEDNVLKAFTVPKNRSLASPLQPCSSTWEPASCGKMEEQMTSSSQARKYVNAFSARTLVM

In the case of `BrCBr`, the result in assay [1], in [2], in assay [3], in assay [4], in assay [5] and in assay [6] was inactive. In addition, the compound was classed as inactive in assay [7], in [8], in assay [9], in assay [10], in assay [11] and in assay [12]. Also, the call in assay [13], in assay [14], in assay [15], in assay [16], in [17] and in assay [18] was inactive. The compound was called inactive in assay [19] and in assay [20].
In general, AC50 refers to the concentration at which the activity in the assay is half-maximal. Take `c1cc(OCC2CO2)ccc1Cc1ccc(OCC2CO2)cc1` (stereo not given): the outcome in assay [1], in assay [4], in [6], in [7], in [9] and in [14] was inactive. In addition, the result in assay [16] and in assay [18] was inactive. Besides, the AC50 in [2] was 48.3 µM (active); in assay [3] it was 57.9 µM (active); in [5], 53.2 µM (active); in [8] it was 49.1 µM (active); in assay [10] it was 8.22 µM (active); in [11], 33.4 µM (active). Moreover, the AC50 is 37.6 µM (active) in [12]; 54.8 µM (active) in [13]; 35.2 µM (active) in assay [15]; 19.8 µM (active) in [17]; 22.9 µM (active) in assay [19]; 25.3 µM (active) in assay [20].
With `Cc1ncc(C[n+]2csc(CCO)c2C)c(N)n1`, the result in [1], in assay [2], in assay [3], in assay [4], in assay [5] and in [6] was inactive. In addition, the result in [7], in [8], in [9], in assay [10], in assay [11] and in assay [12] was inactive. The compound was called inactive in [13], in assay [14], in [15], in assay [16], in [17] and in assay [18]. In addition, the call in assay [19] and in [20] was inactive.
`CC(C)CCCCCCCOP(=O)(Oc1ccccc1)Oc1ccccc1`: the result in assay [1], in assay [3], in assay [4], in assay [5], in assay [6] and in [7] was inactive. Besides, the outcome in assay [8], in [9], in assay [11], in assay [12], in assay [13] and in assay [14] was inactive. Also, the result in assay [15], in assay [16], in assay [17], in [18], in assay [19] and in [20] was inactive. Further, the AC50 in assay [2] is 21.6 µM (active); in assay [10] it was 0.408 µM (active).
